Our source for the growth values is PubChem BioAssay (NCI).

Molecules are shown by their SMILES. The panel holds about 83,000 compounds, 20% with a hit somewhere; the sample as a whole holds those more often.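 Plates (96-well) were seeded with cells, treated with compound at one concentration, and incubated for 48 hours before percent growth was determined.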 A number with no mark means an inactive call. Calls of active or inactive are those of the source. How the source made its calls: active means growth percent below 10; inactive means the rest.

Common to all, as to test: NCI-60 one-dose screen, 48 h (100 = growth as untreated, 0 = no growth, -100 = all killed)
Holding throughout (details): 10 µM unless noted

The test system of test [1] is HCT-15 colon.
The subject of test [2] is HT29 colon.
For test [3], the system named is SNB-75 CNS.
The subject of test [4] is SNB-19 CNS.
Test [5] relates to U251 CNS.
Test [6] relates to PC-3 prostate.
For test [7], the system named is SK-MEL-5 melanoma.
For test [8], the system named is UACC-62 melanoma.
In test [9] the test system is LOX IMVI melanoma.
For test [10], the system named is SK-MEL-28 melanoma.

Regarding `O=C(CCCCNC(=O)c1cc(=O)c(O)co1)Nc1ccccc1`, the growth is 49% in test [1]; 98.2% in [2]; 84.9% in [3]; 102% in test [4]; 92.8% in [5]; 95.9% in test [6]. In addition, the growth in test [7] was 98.6%; in [8], 90.1%; in test [9], 45.3%; in test [10], 103%.

Consider `COc1ccc2c(c1)c(-c1ccc(-c3cn(C)c4ccc(OC)cc34)[nH]1)cn2C`, for which the growth was 4.19% (active) in test [1]; 48% in test [2]; 17.9% in test [3]; 27.2% in test [4]; -62.9% (active) in test [5]; -11% (active) in [6]. The growth is 29.6% in test [7], 5.29% (active) in test [8], -17.8% (active) in test [9] and -20.1% (active) in test [10].

For the compound `CC(=O)N(Cc1ccccc1)c1nc2ccc(O)c(CN(C)C)c2s1`, the growth in test [1] is 97.8%; in [2], 109%; in test [3] it was 79.2%; in test [4] it was 100%; in [5] it was 96.2%; in [6], 90.2%. For the same compound, the growth is 99% in [7], 93.7% in [8], 94.1% in test [9] and 107% in test [10].

Consider `CC(C)CCC[C@@H](C)C1CCC2C3CCC4=C/C(=N/OCCN(C)C)CC[C@]4(C)C3CC[C@@]21C` (stereo not given in full), for which the growth in [1] is 98.3%; in test [2], 78.7%; in test [3], 80.5%; in test [4], 86.5%; in [5] it was 79.2%; in test [6], 57.1%. The growth in [7] is 99.3%; in [8], 84.9%; in [9] it was 57.8%; in test [10] it was 101%.

On to `CCOC(=O)C1CCN(c2ccc(N3C[C@@H](CNCc4ccc(C(=N)N)cc4)OC3=O)cc2)CC1`, for which the growth in test [1] was 102%; in test [2] it was 105%; in test [3], 83.8%; in test [4], 98.9%; in test [5], 104%; in test [6], 94.4%. Besides, the growth in [7] is 103%; in test [8] it was 97.3%; in test [9], 96.4%; in [10], 105%.

In the case of `COc1ccc(C2=C/C(=C\c3ccc(Cl)cc3)C(=O)N2/N=C/c2ccc(Cl)cc2)cc1`, the growth in test [1] was 98.8%; in test [2] it was 86.8%; in test [3] it was 105%; in test [4], 96.7%; in test [5], 84.5%; in [6] it was 91.4%. The growth in [7] was 99.5%; in [8], 84.4%; in [9], 99.1%; in [10], 101%.

Regarding `FC(F)(F)c1[nH]ncc1-c1nc2c(N3CCCCC3)cc3[nH]ncc3c2c2c1CCCC2`, the growth was 5.17% (active) in test [1]; 1.21% (active) in test [2]; -73.8% (active) in [3]; 7.25% (active) in test [4]; 3.57% (active) in test [5]; 0.448% (active) in [6]. Further, the growth in test [7] is -68.2% (active); in test [8], -49.9% (active); in [9], -68.9% (active); in test [10], -6.99% (active).

As for `CN1CCN(Cc2ccc(NC(=O)c3cncc(C#Cc4cncc5ncccc45)c3)cc2C(F)(F)F)CC1`, the growth in test [1] is 19.7%; in test [2] it was -4.72% (active); in test [3], 13.6%; in [4], 46.7%; in test [5] it was 38.8%; in test [6] it was 23%. The growth in [7] is 19.1%; in [8], 5.7% (active); in test [9] it was -85.7% (active); in test [10] it was 12.4%.

On to `O=C(Nc1ccc(F)cc1)Nc1ccccc1CNc1nc(Nc2ccc(OCCN3CCCC3)cc2)ncc1Cl`, for which the growth in test [1] was 38.8%; in [2], 6.13% (active); in test [3] it was -15.7% (active); in test [4] it was 45.8%; in test [5] it was 20.6%; in [6], 61.7%. In addition, the growth in test [7] was 44.9%; in test [8], 95.2%; in [9] it was -57.6% (active); in [10] it was -13.3% (active).

For the compound `COc1cc2cc(NCc3ccc(OC(F)F)cc3)nc(C)c2cc1OC`, the growth was 59.9% in [1]; 25.7% in [2]; 88.1% in test [3]; 66.2% in [4]; 62.3% in [5]; 64.5% in [6]. Also, the growth in test [7] was 68.3%; in test [8], 47%; in test [9], 27.7%; in test [10] it was 72.7%.

For the compound `CCOc1ccc(/C=N\N=C\c2ccc(OCC)cc2)cc1`, the growth is 7.98% (active) in test [1]; 34.5% in test [2]; 112% in [3]; 98.3% in test [4]; 74.4% in test [5]; 67.1% in test [6]. Moreover, the growth in [7] is 88.3%; in test [8], 79.9%; in [9] it was 70.5%; in test [10] it was 105%.

As for `C=CCN=C(N)SCCCCCCSC(N)=NCC=C`, the growth in test [1] is 96.4%; in test [2] it was 73.2%; in test [3], 98.8%; in [4], 102%; in [5], 87.4%; in test [6], 68.5%. Besides, the growth in test [7] is 101%; in [8] it was 87.5%; in test [9], 93.1%; in test [10] it was 103%.
